Experimental data: the supplement of paper PMC8728848
About 410 targets per protein were measured; listed, in parts, are those with the strongest signals and a random draw of the rest.

How the values were obtained:
Experiment in all cases: glycan array binding signal (z-score within array); higher = stronger binding
Settings in all cases: glycan notation: IUPAC condensed, linker removed
[1] = target: GlcNAc(b1-3)Gal(b1-4)GlcNAc
In short: (§1)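 Negative Z-scores can be read as non-binding. The Z-score is calculated within each array and then averaged across arrays of one protein sequence at different concentrations or buffers and across linkers. Arrays, 3228 in all, were curated from the Consortium for Functional Glycomics database and kept only where the protein sequence was available.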

[2] = target: GlcNAc(b1-3)Gal(b1-4)GlcNAc(b1-3)Gal(b1-4)GlcNAc(b1-3)Gal(b1-4)GlcNAc(b1-3)Gal(b1-4)GlcNAc(b1-2)[GlcNAc(b1-3)Gal(b1-4)GlcNAc(b1-3)Gal(b1-4)GlcNAc(b1-3)Gal(b1-4)GlcNAc(b1-3)Gal(b1-4)GlcNAc(b1-6)]Man(a1-6)[GlcNAc(b1-3)Gal(b1-4)GlcNAc(b1-3)Gal(b1-4)GlcNAc(b1-3)Gal(b1-4)GlcNAc(b1-3)Gal(b1-4)GlcNAc(b1-2)Man(a1-3)]Man(b1-4)GlcNAc(b1-4)[Fuc(a1-6)]GlcNAc
In short: as §1

[3] = target: GlcNAc(b1-4)Gal(b1-4)GlcNAc
In short: as §1

GlcNAc(b1-6)GalNAc = target: GlcNAc(b1-6)GalNAc
In short: as §1

[4] = target: Man(a1-2)Man(a1-3)[Man(a1-6)]Man(a1-6)[Man(a1-2)Man(a1-3)]Man(b1-4)GlcNAc(b1-4)GlcNAc
In short: as §1

[5] = target: Neu5Ac(a2-3)Gal(b1-3)[Fuc(a1-4)]GlcNAc
In short: as §1

[6] = target: Neu5Ac(a2-3)Gal(b1-4)[Fuc(a1-3)]GlcNAc
In short: as §1

[7] = target: Neu5Ac(a2-3)Gal(b1-4)[Fuc(a1-3)]GlcNAc(b1-6)[Neu5Ac(a2-3)Gal(b1-3)]GalNAc
In short: as §1

Neu5Ac(a2-6)Gal = target: Neu5Ac(a2-6)Gal
In short: as §1

[8] = target: Neu5Ac(a2-6)Gal(b1-4)GlcNAc(b1-2)Man(a1-3)Man(b1-4)GlcNAc(b1-4)GlcNAc
In short: as §1

[9] = target: Neu5Ac(a2-6)Gal(b1-4)GlcNAc(b1-2)Man(a1-6)[Gal(b1-4)GlcNAc(b1-2)Man(a1-3)]Man(b1-4)GlcNAc(b1-4)GlcNAc
In short: as §1

[10] = target: Neu5Ac(a2-6)Gal(b1-4)GlcNAc(b1-3)Gal(b1-4)GlcNAc(b1-3)Gal(b1-4)GlcNAc(b1-2)Man(a1-3)[Neu5Ac(a2-6)Gal(b1-4)GlcNAc(b1-3)Gal(b1-4)GlcNAc(b1-3)Gal(b1-4)GlcNAc(b1-2)Man(a1-6)]GalNAc
In short: as §1

[11] = target: Neu5Ac(a2-6)Gal(b1-4)GlcNAc(b1-3)Gal(b1-4)GlcNAc(b1-6)[Gal(b1-3)]GalNAc
In short: as §1

[12] = target: Neu5Ac(a2-6)Gal(b1-4)GlcNAc(b1-3)[Neu5Ac(a2-6)Gal(b1-4)GlcNAc(b1-6)]GalNAc
In short: as §1

[13] = target: Neu5Ac(a2-6)Gal(b1-4)GlcNAc(b1-6)GalNAc
In short: as §1

[14] = target: Neu5Ac(a2-6)GlcNAc(b1-4)GlcNAc
In short: as §1

[15] = target: Neu5Ac(a2-8)Neu5Ac(a2-3)[GalNAc(b1-4)]Gal(b1-4)Glc
In short: as §1

[16] = target: Neu5Ac(a2-8)Neu5Ac(a2-8)Neu5Ac(a2-3)Gal(b1-4)Glc
In short: as §1

[17] = target: Neu5Ac(a2-8)Neu5Ac(a2-8)Neu5Ac(a2-8)Neu5Ac(a2-3)[GalNAc(b1-4)]Gal(b1-4)Glc
In short: as §1

[18] = target: Neu5Ac9Ac(a2-3)Gal(b1-3)GlcNAc
In short: as §1

[19] = target: Neu5Ac9Ac(a2-3)Gal(b1-4)GlcNAc
In short: as §1

B1: CC1G-11630 (Coprinopsis cinerea), A8P462 (protein)
chain: MTTEAKIKLKAVVYWELVFDYDNSSNTGEITQSYTVKISQTSTRSTFASEVSTTTIDTLTKNNQEVDVGASYGAISANVSASWEHSEEVNNMLEKTTQTSTEDTYTVETEETRSYTIGPGGMLSLFQKHFSGPGMHVAFDVFTTDLELAKERTEIDIDVDVEAIRFVREIRVVYTDIMSEAPGDHVREINGKNPDINYGFNGKFVWLVPEQTRKTAQALTNVEFVSQAESDDRYWDLAAGAGGSNRYLIPVYDTNNKDKIYELALWRSDSYITHDKVKAAGWSGTTGDINSGRGGTYLNLVWKTRHAY
With B1 the “glycan array binding signal (z-score)” value [1] was -0.538, the “glycan array binding signal (z-score)” value [2] was 5.85 and the “glycan array binding signal (z-score)” value [3] was -0.152. For the same binder, the “glycan array binding signal (z-score)” value (GlcNAc(b1-6)GalNAc) was -0.182, the “glycan array binding signal (z-score)” value [4] was -0.164 and the “glycan array binding signal (z-score)” value [5] was -0.138. The “glycan array binding signal (z-score)” value [6] was -0.567, the “glycan array binding signal (z-score)” value [7] was 0.186 and the “glycan array binding signal (z-score)” value (Neu5Ac(a2-6)Gal) was -0.074. The “glycan array binding signal (z-score)” value [8] was -0.49, the “glycan array binding signal (z-score)” value [9] was 15.9 and the “glycan array binding signal (z-score)” value [10] was 2.1. For the same binder, the “glycan array binding signal (z-score)” value [11] was 0.078, the “glycan array binding signal (z-score)” value [12] was 0.001 and the “glycan array binding signal (z-score)” value [13] was 2.18. For the same binder, the “glycan array binding signal (z-score)” value [14] was -0.717, the “glycan array binding signal (z-score)” value [15] was 0.069 and the “glycan array binding signal (z-score)” value [16] was -0.108. For the same binder, the “glycan array binding signal (z-score)” value [17] was -0.33, the “glycan array binding signal (z-score)” value [18] was 0.279 and the “glycan array binding signal (z-score)” value [19] was -0.202.
